# Results as given in the supplement of paper PMC10338343.
# ± gives the standard deviation.
# Test system: MILI (PIWIL2) piRISC loaded with L1MC piRNA (26 nt)
# Assay: pre-steady-state target cleavage rate (min^-1); guide: L1MC piRNA 5'p-UAACUAAAUACUAUGCAAGCUGUAGG; MIWI and MILI are mouse PIWI proteins and EfPiwi is from a freshwater sponge; tags in brackets are library labels; higher = faster piRNA-guided slicing of the target
# Details: auxiliary factor: 500 nM mouse GTSF1
# How it was run: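 A burst-and-steady-state fit was used to obtain the pre-steady-state cleavage rate. The input data were sequencing reads of uncleaved targets, normalised to depth and to weakly complementary targets, from a […] transcribed, DNA-blocked target RNA library mixed with 1 nM active affinity-purified piRISC holding one synthetic guide, with or without 500 nM GTSF1 partner protein, in HEPES–potassium acetate buffer at 33 °C for 0–8 or 0–960 min. Three trials were pooled and k3 was capped at 0.0001 min^-1.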
# 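Further: 1 nM active piRISC with 0.1 nM target library at 33 °C single turnover.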
row,Sequence,pre-steady-state target cleavage rate
1,UCCUGGUACACGAUGCAUAGUAUUUAGUAA,0.186 ± 0.042
2,UCCUGGAUGUGCUUGGAUACUAUUUAGUUA,0.0156 ± 0.0061
3,UCCUGGAUCAGCUUGCAUAGUAUAUACAAA,0.0964 ± 0.023
4,UCCUGGAACAGCUUGCAUAGUAUAUUCAAA,0.0758 ± 0.022
5,UCCUGGAACAGCUUGCUAUAGUAUUUAGUUA,0.028 ± 0.0077
6,UCCUCCUAGUGCUUGCAUAGUAUUUUCAAA,0.0158 ± 0.0057
7,UCCUGGAACAGCUUGGUUAGUAUUUAGAAA,0.16 ± 0.04
8,UCCUCCUACUCGUUGCAUAGUAUUUACAAA,0.0372 ± 0.012
9,UCCUGCUACAGCUUGCAUUCUAUUUUCAAA,0.0184 ± 0.0078
10,UCCUGGAUGUCGUUGCAAAGUAUUAAGUUA,0.0094 ± 0.0044
11,UCCUGGAUCACCUUGCAUAGUAUUUACUUA,0.0587 ± 0.017
12,UCCUGGAUGUCGAUGCAUAGUAUUUAGAUA,0.0384 ± 0.011
13,UCCUGGAUGAGGAAGCAUAGUAUUUAGUAA,0.0509 ± 0.013
14,UCCUGGAACAGCUUGCAUAGAAUUUAGAAA,0.0206 ± 0.0083
15,UCCUGGAACAGCAUGCAUAGUAUUUACUUA,0.221 ± 0.034
16,UCCUGGAUGUCGUUGCAUAGUAUGUAGUUA,0.015 ± 0.0074
17,UCCUGGAUGACCUUGCAUAGUAUUUUGUUA,0.0852 ± 0.023
18,UCCUGGAUGUCGAAGCAUAGUAUUUAUUUA,0.0073 ± 0.0034
19,UCCUGGAUGUCCUUGCAUAGUAUUUACUUA,0.0499 ± 0.013
20,UCCUGGAUGUGCUUGCAUAGUAUUUUCUUA,0.00861 ± 0.005
21,UCCUGGAUGAGCUUGCAUAGUAUUAUGAAA,0.00473 ± 0.0045
22,UCCUGGAACAGCUUGCAUAGUAUUUGUUA,0.0747 ± 0.021
23,UCCUGGUACAGCUUGCAUAGUAUAUAGAAA,0.0845 ± 0.028
24,UCCUGGAACAGCUUGCAUACUAUAUAGUUA,0.0332 ± 0.0099
25,UCCUGGAUGUCGAUGCAUAGUAUUUCAGUUA,0.108 ± 0.025
26,UCCUGGUACAGCUUGCAUAGUUUUUUGUUA,0.0564 ± 0.015
27,UCCUGGAUGUCCUUGCAUACUAAUUAGUUA,0.00561 ± 0.0042
28,UCCUGCUACAGCUACGAUAGUAUUUAGUAA,0.185 ± 0.035
29,UCCUGGUACUGCUUGCAUAGAAUUUAGUUA,0.0381 ± 0.017

# Same assay, conditions: auxiliary factor: none (no GTSF1)
row,Sequence,pre-steady-state target cleavage rate
1,UCCUGGAUGUCGAAGCAUAGUUAAAUCAAA [g10:g16:cont:t1A],< 0.0001
2,UCCUGGAUGUCGAACGUAUCUAAUUAGUUA,< 0.0001
3,UCCUGGAUGUCGAAGCAUAGUAUUAUCUUA,< 0.0001
4,UCCUGGAUGUCGAUCCUUAGUAUUUAGUUA,< 0.0001
5,UCCUGGAUGUCGAACGAAUAGUAUUUAGUUA,< 0.0001
6,UCCUGGAUGUCGAACGAUAGUUAUUUAGUUA,< 0.0001
7,UCCUGGAUCAGCAACCAUAGUAUUUACAAA,< 0.0001
8,UCCUGGAUGUCGAACCAUAGUAUUUAGUGUA,< 0.0001
9,UCCUGGAUGUCGAACGUAAGAUAUUUAGUUA,< 0.0001
10,UCCUGGAUGUCGAACGAUAGUAUGUUAGUUA,< 0.0001
11,UCCUGGAUGUCGAACGUUAGUAUUUCGUUA,< 0.0001
